9 compounds from PubChem BioAssay (NCI) can be followed below.

Assay [1] in a line: NCI Yeast Anticancer Drug Screen. Data for the rad50 strain (AID 155).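 Note: 0% = growth of vehicle-only cultures of the same strain.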 The conditions noted are these: S. cerevisiae rad50 strain growth inhibition, active compounds read high. A digest of the protocol:
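Cells are treated with compound, grown, and their growth is then scored against vehicle-only cultures of the same repair-deficient yeast strain.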

A short description of assay [2]: NCI Yeast Anticancer Drug Screen. Data for the mec2-1 strain (AID 157). The conditions noted are these: S. cerevisiae mec2-1 strain, active compounds read high. The essentials:
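Test agents were screened against the mec2-1 yeast strain, with defined DNA repair or cell cycle alteration. Growth was scored as inhibition against vehicle-only controls.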

Assay [3] is described as follows: NCI Yeast Anticancer Drug Screen. Data for the sgs1 mgt1 strain (AID 161).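 Note: 0% = growth of cultures given vehicle only.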 The conditions noted are these: S. cerevisiae sgs1 mgt1 strain, active compounds read high. The essentials: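 Read-out: growth inhibition vs vehicle controls. Cells: mutant yeast strain deficient in DNA damage repair.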
Assay [4] can be described thus: NCI Yeast Anticancer Drug Screen. Data for the cln2 rad14 strain (AID 165).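 Note: 0% = growth equal to vehicle treated cultures.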 Conditions: S. cerevisiae cln2 rad14 strain, active compounds read high. A digest of the protocol:
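Growth of compound-exposed yeast (cln2 rad14 genotype) measured and expressed as inhibition relative to vehicle.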

A short description of assay [5]: NCI Yeast Anticancer Drug Screen. Data for the bub3 strain (AID 167). The conditions noted are these: S. cerevisiae bub3 mutant strain, active compounds read high. A digest of the protocol:
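Part of a panel of yeast mutants defective in DNA damage repair or cell cycle regulation. Each strain is grown with compound, and inhibition is calculated relative to solvent-treated cultures.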

A short description of assay [6]: NCI Yeast Anticancer Drug Screen. Data for the mlh1 rad18 strain (AID 175). Conditions: S. cerevisiae mlh1 rad18 strain growth inhibition, active compounds read high. A digest of the protocol:
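In this whole-cell yeast screen, a strain with altered DNA damage repair is challenged with compound, and its growth is measured against matched vehicle-treated controls.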

Setting [7] is: at 5.0 µM (retest, dose inferred, filed as 0.5).
[8] abbreviates: at 50.0 µM (retest, dose inferred, filed as 5.0).

About 79,000 compounds went through this panel and 15% of them were active in at least one assay; those are over-represented in the sample as a whole. Unmarked numbers belong to inactive results. Active and inactive are the calls of the source. Cut-off read from the data, not from the text of the source: active = growth inhibition above about 70%; inactive = the rest.

`CCCCNCCC(SSSC(CCNCCCC)c1ccc(Cl)cc1)c1ccc(Cl)cc1` (configuration not stated): the growth inhibition in assay [1] (setting [7]) was 26%; in assay [1] (setting [8]), 97% (active); in assay [1] (at 50.0 µM), 95.2% (active); in assay [2] (setting [7]), -74%; in assay [2] (setting [8]), 98% (active); in assay [2] (at 50.0 µM), 52.5%. Moreover, the growth inhibition in assay [3] (setting [7]) was 20%; in assay [3] (setting [8]) it was 99% (active); in assay [3] (at 50.0 µM) it was 98.4% (active); in assay [4] (setting [7]), 17%; in assay [4] (setting [8]) it was 97% (active); in assay [4] (at 50.0 µM), 20.1%. For the same compound, the growth inhibition in assay [5] (setting [7]) is 25%; in assay [5] (setting [8]) it was 98% (active); in assay [5] (at 50.0 µM), 52.2%; in assay [6] (setting [7]), 26%; in assay [6] (setting [8]) it was 98% (active); in assay [6] (at 50.0 µM), 97.7% (active).

On to `Cn1c(Sc2ccc(-c3cccnc3)n2C)ccc1-c1cccnc1`, for which the growth inhibition was 11% in assay [1] (setting [7]); 91% (active) in assay [1] (setting [8]); 97.8% (active) in assay [1] (at 50.0 µM); -12% in assay [2] (setting [7]); 92% (active) in assay [2] (setting [8]); 98.7% (active) in assay [2] (at 50.0 µM). The growth inhibition in assay [3] (setting [7]) is -7%; in assay [3] (setting [8]), 97% (active); in assay [3] (at 50.0 µM) it was 97.5% (active); in assay [4] (setting [7]), -15%; in assay [4] (setting [8]) it was 77% (active); in assay [4] (at 50.0 µM), 98.1% (active). Moreover, the growth inhibition in assay [5] (setting [7]) was -19%; in assay [5] (setting [8]), 96% (active); in assay [5] (at 50.0 µM) it was 97.8% (active); in assay [6] (setting [7]) it was -5%; in assay [6] (setting [8]), 95% (active); in assay [6] (at 50.0 µM), 97.3% (active).

On to `O=[N+]([O-])/C(Cl)=C/C(=C1/Nc2ccccc2O1)[N+](=O)[O-]`, for which the growth inhibition in assay [1] (setting [7]) was 17%; in assay [1] (setting [8]) it was 87% (active); in assay [1] (at 50.0 µM), 79.9% (active); in assay [2] (setting [7]), -11%; in assay [2] (setting [8]) it was 47%; in assay [2] (at 50.0 µM), 65.6%. For the same compound, the growth inhibition in assay [3] (setting [7]) is -14%; in assay [3] (setting [8]), 48%; in assay [3] (at 50.0 µM) it was 72.5% (active); in assay [4] (setting [7]), -12%; in assay [4] (setting [8]), 47%; in assay [4] (at 50.0 µM), 65.4%. The growth inhibition in assay [5] (setting [7]) is -15%; in assay [5] (setting [8]) it was 53%; in assay [5] (at 50.0 µM) it was 71.2% (active); in assay [6] (setting [7]), 17%; in assay [6] (setting [8]), 75% (active); in assay [6] (at 50.0 µM), 69%.

Take `O=C1/C(=C/c2ccccc2)CNC/C1=C\c1ccccc1`: the growth inhibition was -11% in assay [1] (setting [7]); 98% (active) in assay [1] (setting [8]); 98.7% (active) in assay [1] (at 50.0 µM); 26% in assay [2] (setting [7]); 97% (active) in assay [2] (setting [8]); 99.3% (active) in assay [2] (at 50.0 µM). The growth inhibition in assay [3] (setting [7]) is -7%; in assay [3] (setting [8]), 96% (active); in assay [3] (at 50.0 µM) it was 95.2% (active); in assay [4] (setting [7]) it was 10%; in assay [4] (setting [8]), 98% (active); in assay [4] (at 50.0 µM) it was 92.5% (active). Besides, the growth inhibition was 6% in assay [5] (setting [7]); 98% (active) in assay [5] (setting [8]); 94.2% (active) in assay [5] (at 50.0 µM); -4% in assay [6] (setting [7]); 98% (active) in assay [6] (setting [8]); 99.2% (active) in assay [6] (at 50.0 µM).

As for `Cc1cc(Cl)c(O)c(C(=O)C(=O)C(O)c2ccc3c(c2)OCO3)c1` (configuration not stated), the growth inhibition in assay [1] (setting [7]) is 98% (active); in assay [1] (setting [8]), 99% (active); in assay [1] (at 50.0 µM), 87.9% (active); in assay [2] (setting [7]) it was 96% (active); in assay [2] (setting [8]), 99% (active); in assay [2] (at 50.0 µM), 90% (active). Moreover, the growth inhibition in assay [3] (setting [7]) is 37%; in assay [3] (setting [8]) it was 99% (active); in assay [3] (at 50.0 µM) it was 82.1% (active); in assay [4] (setting [7]) it was 58%; in assay [4] (setting [8]), 99% (active); in assay [4] (at 50.0 µM), 87.9% (active). Besides, the growth inhibition in assay [5] (setting [7]) is 64%; in assay [5] (setting [8]) it was 94% (active); in assay [5] (at 50.0 µM) it was 87.9% (active); in assay [6] (setting [7]), 38%; in assay [6] (setting [8]) it was 99% (active); in assay [6] (at 50.0 µM), 84.1% (active).

On to `O=C1CCCCO1`, for which the growth inhibition is 1% in assay [1] (setting [7]); 3% in assay [1] (setting [8]); -15.8% in assay [1] (at 50.0 µM); -1% in assay [2] (setting [7]); -3% in assay [2] (setting [8]); -19.4% in assay [2] (at 50.0 µM). Further, the growth inhibition in assay [3] (setting [7]) is 0%; in assay [3] (setting [8]), -4%; in assay [3] (at 50.0 µM), -27.1%; in assay [4] (setting [7]) it was 3%; in assay [4] (setting [8]), -2%; in assay [4] (at 50.0 µM) it was 19.4%. Moreover, the growth inhibition in assay [5] (setting [7]) is -1%; in assay [5] (setting [8]), -3%; in assay [5] (at 50.0 µM), -43.3%; in assay [6] (setting [7]), 0%; in assay [6] (setting [8]) it was 1%; in assay [6] (at 50.0 µM) it was -4.85%.

Consider `CN(NC(=O)/C(=C/c1cc(Cl)cc(Cl)c1O)NC(=O)c1ccccc1)c1cnn(-c2ccccc2)c(=O)c1Cl`, for which the growth inhibition is 15% in assay [1] (setting [7]); 43% in assay [1] (setting [8]); 52.9% in assay [1] (at 50.0 µM); 3% in assay [2] (setting [7]); 36% in assay [2] (setting [8]); 39.2% in assay [2] (at 50.0 µM). Also, the growth inhibition in assay [3] (setting [7]) was -4%; in assay [3] (setting [8]), 45%; in assay [3] (at 50.0 µM), 59.1%; in assay [4] (setting [7]), -6%; in assay [4] (setting [8]) it was 47%; in assay [4] (at 50.0 µM), 55.6%. For the same compound, the growth inhibition is -13% in assay [5] (setting [7]); 43% in assay [5] (setting [8]); 60% in assay [5] (at 50.0 µM); -7% in assay [6] (setting [7]); 62% in assay [6] (setting [8]); 67% in assay [6] (at 50.0 µM).

In the case of `CC(C)(C)c1cc(C(c2cc3c(cc2O)OCO3)N2CCOCC2)cc(C(C)(C)C)c1O` (configuration not stated), the growth inhibition in assay [1] (setting [7]) is 87% (active); in assay [1] (setting [8]) it was 95% (active); in assay [1] (at 50.0 µM) it was 69.9%; in assay [2] (setting [7]) it was 59%; in assay [2] (setting [8]) it was 97% (active); in assay [2] (at 50.0 µM), 64.6%. Moreover, the growth inhibition was 99% (active) in assay [3] (setting [7]); 95% (active) in assay [3] (setting [8]); 72.2% (active) in assay [3] (at 50.0 µM); 52% in assay [4] (setting [7]); 96% (active) in assay [4] (setting [8]); 57.7% in assay [4] (at 50.0 µM). Further, the growth inhibition in assay [5] (setting [7]) is 68%; in assay [5] (setting [8]) it was 96% (active); in assay [5] (at 50.0 µM) it was 63%; in assay [6] (setting [7]), 69%; in assay [6] (setting [8]) it was 97% (active); in assay [6] (at 50.0 µM), 7.8%.

On to `CC1OC(Oc2c(-c3ccc(O)c(O)c3O)oc3cc(O)ccc3c2=O)C(O)C(O)C1O` (configuration not stated), for which the growth inhibition in assay [1] (setting [7]) was -4%; in assay [1] (setting [8]) it was -2%; in assay [1] (at 50.0 µM), 14.4%; in assay [2] (setting [7]), -10%; in assay [2] (setting [8]) it was -5%; in assay [2] (at 50.0 µM), 9.6%. Also, the growth inhibition is -5% in assay [3] (setting [7]); 8% in assay [3] (setting [8]); 17.6% in assay [3] (at 50.0 µM); 3% in assay [4] (setting [7]); -6% in assay [4] (setting [8]); 2.9% in assay [4] (at 50.0 µM). In addition, the growth inhibition in assay [5] (setting [7]) is -3%; in assay [5] (setting [8]), -3%; in assay [5] (at 50.0 µM), -12.7%; in assay [6] (setting [7]) it was -5%; in assay [6] (setting [8]) it was -8%; in assay [6] (at 50.0 µM) it was 27.8%.
